Experimental data taken from the supplement of paper PMC6555819.

How the values were obtained:
Experiment in all cases: PBM binding z-score (relative to random genomic background probes); higher = stronger binding; sequences stand for … in GC…GCGATTGACAGCGTAGAATGAAGG
[1] = test system: RARg:RXRa (NR concentration 270 nM, RXRa partner concentration 90 nM)
Outline: (§1)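 Binding buffer was PBS pH 7.4 with 2% milk, 0.02% Triton X-100, 1 mM DTT, 0.2 mg/mL BSA and 0.4 mg/ml salmon testes DNA. In it, ligand-free nuclear receptor dimers were incubated 1 h on custom Agilent 4×180K protein-binding microarrays carrying double-stranded probes. Antibodies against each partner (one per run) detected binding, and z-scores were calculated against random background probes after regression normalization of scanned fluorescence.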

[2] = test system: RARg homodimer (NR concentration 270 nM)
Outline: as §1

[3] = test system: RXRa DBDmut IVT, anti-RXR (DBD mutation: RXRa K156A/R161A, NR concentration 90 nM)
Outline: as §1

[4] = test system: RXRa homodimer (NR concentration 180 nM)
Outline: as §1

[5] = test system: THRa:RXRa (NR concentration 90 nM, RXRa partner concentration 90 nM)
Outline: as §1

[6] = test system: THRa homodimer (NR concentration 90 nM)
Outline: as §1

[7] = test system: VDR homodimer (NR concentration 270 nM)
Outline: as §1

Sequence | PBM binding z-score [1] | PBM binding z-score [2] | PBM binding z-score [3] | PBM binding z-score [4] | PBM binding z-score [5] | PBM binding z-score [6] | PBM binding z-score [7]
CGAACAAGGTCATCCAGGACAGTGAATACATTGA | 6.28 | 6.49 | 4.2 | 6.46 | 4.53 | 3.3 | 4.92
GATATAGGGTCAGCTAGAGGCCAGAGTATGGAAA | 6.81 | 5.11 | 1.67 | 4.63 | 3.42 | 0.95 | 0.867
CGTCCAAGGTCAATGCTAGATCAGTGAAAGCATT | 5.61 | 5.86 | 3.56 | 4.83 | 3.51 | 1.97 | 2.34
TCTGCTAGGTCAACGTTGGTCAGCTAATCTGCTA | 3.78 | 4.83 | 1.06 | 2.32 | 3.21 | 0.755 | -0.37
TAGCCTAGGTCATACAGGGGCCAGTATAGAAAGC | 5.98 | 4.71 | 1.04 | 3.26 | 3.27 | 0.799 | 0.824
TTACCAAGGTGAAAGGTCGTTGCTGCACGCCTTG | 4.15 | 1.94 | 0.854 | 5.85 | 3.37 | 0.758 | 1.74
TATACAAGGTCAAAGGCCAGAGTACGAATGTCGA | 6.25 | 6.16 | 2.92 | 6.51 | 3.86 | 2.1 | 2.78
TATAAAGGGTCAAAGGCCAGAGTACGAATGTCGA | 6.39 | 6.63 | 3.06 | 7.08 | 3.11 | -0.348 | 2.46
TCGCCTAGGTCATGGGCCAGTATACCACGCGAAC | 4.24 | 4.78 | 1.21 | 3.7 | 3.15 | 1.58 | 0.535
CCTAGTTGGTCAAGGTCACACCCGCTATAGGTAC | 4.26 | 4.56 | 1.78 | 4.2 | 3.94 | 4.24 | 3.57
CGAACGAGGTCATTGACAGGACAGTGAATAGTAA | 7.11 | 6.33 | 4.84 | 7.11 | 4.06 | 2.45 | 5.66
ATATGTAGGTTAGGGGTCATTCAGGTTGGTTCGC | 5.63 | 4.38 | 2.85 | 7.75 | 3.99 | 2.88 | 6.78
ATATGTAGGTTGGGGTCATTCAGAAAGTAGGGAA | 5.15 | 3.36 | 3.69 | 7 | 4.34 | 3.84 | 6.23
CCTTACGGGTCACTCCAGGTCATAGCATCGGAGT | 5.28 | 5.41 | 1.08 | 5.06 |  | 3.03 | 2.49
AGTCAAAGTTCAGGACGAGGTAACGTTAAGCACG | 4.79 | 4.82 | 3 | 2.87 | 3.83 | 1.82 | 2.56
CGTCCAAGGTCATAGAGGTCAGTGAATGCCGAGT | 7.06 | 7.75 | 4.4 | 7.55 | 4.38 | 3.51 | 7.8
CGAACTAGGTCATTGACAGGACAATGAATAGTAA | 4.78 | 4.69 | 2.44 | 2.79 | 2.91 | 0.699 | 1.62
CGAACTAGGTCAAGGACAGTAAATCTCCGCACGC | 4.01 | 4.54 | 1.47 | 2.55 | 3.16 | 2.01 | 0.575
CGAACAAGGTCATTGACAGGACAGTGAATAGTAA | 6.27 | 5.95 | 4.45 | 5.53 | 3.96 | 2.16 | 3.2
AGAATGAGGTTACCAAAGGTCAGGGAAACGCTTG | 6.29 | 5.66 | 1.72 | 7.02 |  | 2.11 | 1.92
CAAACCAGGTCAAGAGGTCAAAGTCCGCTTCCCG | 8.29 | 7.56 | 3.21 | 8.5 |  | 3.54 | 5.13
GGAACGAGGTCAAAGTTGATAGCATCTGTCGACG | 6.64 | 6.56 | 4.67 |  | 4.12 | 2.61 | 4.79
CTACCAAGGTCAACAAGGTCGTTGATTACTATTC | 6.87 | 6.92 | 4.65 | 6.84 |  | 3.68 | 7.86
AGAATGAGGTCATTAAGATCAGGGAATTGCGGTC | 5.83 | 5.03 | 4.81 | 6.72 | 4.38 | 3.69 | 4.67
AATACAGGGTCATCGTAGGTCAGAGTACGCACAG | 6.41 | 5.81 | 3.75 | 6.77 |  | 2.38 | 4.46
ATATGTAGGTTAACTGGGGTCATTCAGACTAGGC | 4.95 | 3.7 | 2.76 | 5.82 |  | 3.07 | 5.41
CCTTACGGGTCACTGACAGGTTATAGCGTTTGGA | 5.75 | 4.55 | 1.73 | 5.06 | 2.76 | 0.417 | 1.2
CAAACTAGGTCACGAGAGGTCAAAGTCGAATGAC | 7.59 | 8.3 | 2.82 | 7.93 |  | 2.88 | 5.09
